This passage reports Potency results from PubChem BioAssay (Tox21).

SMILES strings stand for the structures. Results filed as inconclusive are left out. A call without a number means that no potency is given here. Calls of active or inactive are those of the source. The call rests on the fitted dose curve; in most records, active means well fitted cell-killing curve with a large enough effect in the repeat runs; inconclusive means weak or mixed curves; inactive means no such curve, though single readings can be large or run the other way. Non-standard residues stand in square brackets, D forms with d. Residues, ends and D or L forms follow the SMILES beside them. pGlu = O=C1CC[C@@H](C(=O)O)N1; Thz = O=C(O)[C@@H]1CSCN1
Potency means the concentration at half of the fitted maximal effect.

The nature of the assay: qHTS assay for identifying genotoxic compounds that show differential cytotoxicity against isogenic chicken DT40 cell lines with known DNA damage response pathways - Rad54/Ku70 mutant cell line (AID 743015). Further: nearly all actives have a fitted effect of over 60% in size. The following applies: DT40 Rad54/Ku70 mutant viability, CellTiter-Glo, 40 h; series mostly up to 66.8 µM.
Turning to `CCCCCCCCCCCC(=O)OC[C@@H](O)C1OC[C@H](O)[C@H]1O` (some centres undefined), the Potency entry was “inactive”.

For the compound `CN(C)c1ccc(C(=C2C=CC(=[N+](C)C)C=C2)c2c(O)c(S(=O)(=O)[O-])cc3cc(S(=O)(=O)O)ccc23)cc1`, the Potency is 13.3 µM (active). The same measure for `CNc1cc(OC)c(C(=O)N[C@H]2CCN(Cc3ccccc3)[C@H]2C)cc1Cl`: 8.41 µM (active). The same measure for `O=C(O)c1cccc(/C=C2/C[C@@H]3[C@@H](/C=C/[C@@H](O)C4CCCCC4)[C@H](O)C[C@@H]3O2)c1`: “inactive”; for `NCCCNCCCCNC(=O)C(O)NC(=O)CCCCCCN=C(N)N` (centres undefined): 0.841 µM (active).

Regarding `C=C[C@]1(C)C[C@@H](OC(=O)CSCCN(CC)CC)[C@]2(C)[C@H](C)CC[C@]3(CCC(=O)[C@H]32)[C@@H](C)[C@@H]1O`, the Potency was 6.68 µM (active). As for `CC(O)[C@@H]1NC(=O)[C@H](Cc2ccccc2)NC(=O)[C@H](C(C)O)NC(=O)[C@H](CCCCN)NC(=O)[C@H](Cc2c[nH]c3ccccc23)NC(=O)[C@H](Cc2ccccc2)NC(=O)[C@H](Cc2ccccc2)NC(=O)[C@H](CC(N)=O)NC(=O)[C@H](CCCCN)NC(=O)[C@@H](NC(=O)CNC(=O)[C@H](C)N)CSSC[C@@H](C(=O)O)NC(=O)[C@H](CO)NC1=O` (some centres undefined), the Potency result was “inactive”. `O=C(CO)[C@@H](O)[C@H](O)[C@@H](O)C(=O)O`: the Potency entry is “inactive”. `O=C(O)[C@H]1/C(=C/CO)O[C@@H]2CC(=O)N21`: the Potency entry was “inactive”.

`CN(C)CCCN1c2ccccc2C(C)(C)c2ccccc21`: the Potency was 21.1 µM (active). Turning to `NCCC(=O)[N-][C@@H](Cc1cnc[nH]1)C(=O)O.[Zn]`, the Potency result was “inactive”. In the case of `Cc1cc2nc3c(=O)[nH]c(=O)nc-3n(C[C@H](O)[C@H](O)[C@H](O)COP(=O)(O)OP(=O)(O)OC[C@H]3O[C@@H](n4cnc5c(N)ncnc54)[C@H](O)[C@@H]3O)c2cc1C` it was “inactive”; in that of `C[N@+]12CCCC[C@@H]1CCC(=C(c1cccs1)c1cccs1)C2`, 8.41 µM (active). For the compound `CCCCC/C=C\C/C=C\C/C=C\CCCCC(=O)O`, the Potency result is “inactive”. In the case of `COc1ccc(/C=C/C(=O)OCCC(C)C)cc1` it was “inactive”.

With `CC(=O)[C@@]1(O)CC[C@H]2[C@@H]3C=C(Cl)C4=CC(=O)[C@@H]5C[C@@H]5[C@]4(C)[C@H]3CC[C@@]21C`, the Potency result is “inactive”. As for `O=C1CC[C@@H](C(=O)N2CSC[C@H]2C(=O)O)N1` ([pGlu]-[Thz]-OH), the Potency entry is “inactive”. Regarding `CCCc1ccc(C(=O)O)cc1`, the Potency result was “inactive”. Turning to `CCOc1cc(-c2nccc3cc(OC)c(OC)cc23)cc(OCC)c1OCC`, the Potency was 8.41 µM (active). `CCCCCCCCCCCCCCCC(=O)O[C@@H]1[C@@H](O)[C@@H](O)[C@@H]([C@H](NC(=O)[C@@H]2C[C@@H](CCC)CN2C)[C@H](C)Cl)O[C@@H]1SC`: the Potency entry was “inactive”. The same measure for `OCCN1CCN(CC/C=C2/c3ccccc3Sc3ccc(Cl)cc32)CC1`: 11.4 µM (active); for `CCC(Cc1c(I)cc(I)c(O)c1I)C(=O)O` (centres undefined): “inactive”; for `C=C[C@]1(C)C[C@@H](OC(=O)CSC(C)(C)CNC(=O)[C@H](N)C(C)C)[C@]2(C)[C@H](C)CC[C@]3(CCC(=O)[C@H]32)[C@@H](C)[C@@H]1O`: 0.376 µM (active). The same measure for `C[C@H]1C[C@H]2[C@@H]3CCC4=CC(=O)C=C[C@]4(C)[C@@]3(F)[C@@H](O)C[C@]2(C)[C@@]1(O)C(=O)CCl`: 23.7 µM (active). In the case of `CN=C1C=CC(=C(c2ccc(N(C)C)cc2)c2ccc(N(C)C)cc2)C=C1` it was 0.75 µM (active); in that of `CC(=O)O[C@H]1C(=O)[C@@]2(C)[C@H]([C@H](OC(=O)c3ccccc3)[C@]3(O)C[C@H](OC(=O)[C@H](O)[C@@H](NC(=O)c4ccccc4)c4ccccc4)C(C)=C1C3(C)C)[C@]1(OC(C)=O)CO[C@@H]1C[C@@H]2O`, 0.0133 µM (active). `CC1(O)CCC(C(C)(C)O)CC1` (centres undefined): the Potency result is “inactive”. With `CCOC(=O)COc1ccc2c(C)c(CCN(CC)CC)c(=O)oc2c1`, the Potency result was “inactive”. In the case of `N[C@H](CCC(=O)O)C(=O)O` it was “inactive”. `CCN(CC)CCOc1ccccc1OC`: the Potency result is “inactive”.

In the case of `CC(C)C[C@H](NC(=O)[C@@H](Cc1c[nH]c2ccccc12)NC(=O)[C@H](Cc1ccc(O)cc1)NC(=O)[C@H](CO)NC(=O)[C@H](Cc1c[nH]c2ccccc12)NC(=O)[C@H](Cc1cnc[nH]1)NC(=O)[C@@H]1CCC(=O)N1)C(=O)N[C@@H](CCCN=C(N)N)C(=O)N1CCC[C@@H]1C(=O)NCC(N)=O`, the Potency entry is “inactive”. For the compound `CCCCCCCCCCCCCC[n+]1ccc(C)cc1`, the Potency was 0.266 µM (active).

As to `[O]=[Bi][O][Bi]=[O]`, the Potency result is “inactive”. Take `CC1(C)S[C@@H]2[C@H](NC(=O)[C@H](N)c3ccccc3)C(=O)N2[C@H]1C(=O)OCOC(=O)[C@@H]1N2C(=O)C[C@H]2S(=O)(=O)C1(C)C`: the Potency entry is “inactive”. For `CCN(CC)c1ccc(C(=C2C=CC(=[N+](CC)CC)C=C2)c2ccccc2)cc1`, the Potency is 0.106 µM (active). Take `C=CC1=C(C)C2=CC3=NC(=C(CC(=O)[O-])C4=NC(=C(C)C4=C([O-])[O-])C=c4[n-]c(c(C)c4CC)=CC1=N2)C(CCC(=O)[O-])C3C.[Cu+2].[Na+].[Na+].[Na+]` (centres undefined): the Potency was 29.8 µM (active). As to `COc1ccc(CCNC[C@H](O)c2ccc(O)cc2)cc1OC`, the Potency entry is “inactive”.

For the compound `Cc1cc(C(=O)NNCc2ccccc2)no1`, the Potency result is “inactive”. In the case of `NC[C@@H]1O[C@H](O[C@H]2[C@@H](O)[C@H](O[C@@H]3[C@@H](O)[C@H](N)C[C@H](N)[C@H]3O[C@H]3O[C@H](CN)[C@@H](O)[C@H](O)[C@H]3N)O[C@@H]2CO)[C@H](N)[C@@H](O)[C@@H]1O`, the Potency result was “inactive”.
